Compounds with a hit are over-represented: about 3.6% of the library has one in this group of screens.
Wnt bcat act: Wnt/beta-catenin pathway activators, primary screen, cell-based, plate reader, single point; activation, % at 9.35 µM; Wnt/beta-catenin reporter cell assay, activator; actives 1.2% (n = 300,000); in the data active means activation above about 30%, passing the limit was not always enough
esBAF inh: Bmi1 luciferase reporter increase in mESCs, primary screen, esBAF inhibitor project, mouse ES cells, Bmi1 luciferase knock-in, single point. 24 h; 100% = twice the neutral-well signal. reporter increase, % at 12.5 µM. actives 2% (n = 350,000); in the data active means activation above about 40%;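 further: a rise in the Bmi1 reporter signal indicates esBAF inhibition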
MITF act: activators of MITF-driven TRPM1 promoter reporter, primary screen, cell-based, SK-MEL-5, luciferase, single point. actives 0.75% (n = 300,000). SK-MEL-5 TRPM1-promoter luciferase, 24 h; % of positive control, neutral wells = 0. activation, % at 12.5 µM. AID 588334, 2011;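 active means mean activation of at least 80% with every replicate also reaching 80%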
PHOSPHO1 inh: PubChem AID 1565. actives 1.1% (n = 290,000). recombinant PHOSPHO1, absorbance phosphatase assay. inhibition, % at 13.3 µM; in the data active means inhibition above about 60%
A3G deaminase: APOBEC3G DNA deaminase inhibitors, primary screen, biochemical, fluorescence, single-stranded DNA substrate, uHTS; DNA dC->dU-editing enzyme APOBEC-3G (Homo sapiens), Q9HC16; recombinant A3G, ssDNA deamination FAM/TAMRA fluorescence; inhibition, % at 20 µM; actives 0.28% (n = 330,000); AID 493012, 2011;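 active means inhibition of at least 40% at 20 µM, with no more than 30% in the related APOBEC3A deaminase screen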
Target sequence (Q9HC16 whole entry, looked up): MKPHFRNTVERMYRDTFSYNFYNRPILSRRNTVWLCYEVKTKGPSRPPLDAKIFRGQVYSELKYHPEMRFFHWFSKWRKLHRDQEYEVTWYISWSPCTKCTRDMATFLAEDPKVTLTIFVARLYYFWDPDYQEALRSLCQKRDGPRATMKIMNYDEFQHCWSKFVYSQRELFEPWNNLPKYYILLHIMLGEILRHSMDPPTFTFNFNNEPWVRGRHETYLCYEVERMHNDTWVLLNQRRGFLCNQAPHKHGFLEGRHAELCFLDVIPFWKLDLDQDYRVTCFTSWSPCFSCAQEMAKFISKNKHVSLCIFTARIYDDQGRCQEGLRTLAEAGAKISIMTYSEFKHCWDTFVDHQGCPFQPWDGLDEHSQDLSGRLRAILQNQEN
A3A deaminase: APOBEC3A ssDNA deaminase inhibitors, primary screen, selectivity assay for APOBEC3G inhibitor project, biochemical, FAM/TAMRA oligo cleavage fluorescence | DNA dC->dU-editing enzyme APOBEC-3A (Homo sapiens), P31941 | recombinant A3A, FAM/TAMRA ssDNA deamination fluorescence | inhibition, % at 20 µM | actives 0.41% (n = 330,000);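 active means at least 40% inhibition at 20 µM here, with at most 30% in a related deaminase screen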
Target sequence (P31941 whole entry, looked up): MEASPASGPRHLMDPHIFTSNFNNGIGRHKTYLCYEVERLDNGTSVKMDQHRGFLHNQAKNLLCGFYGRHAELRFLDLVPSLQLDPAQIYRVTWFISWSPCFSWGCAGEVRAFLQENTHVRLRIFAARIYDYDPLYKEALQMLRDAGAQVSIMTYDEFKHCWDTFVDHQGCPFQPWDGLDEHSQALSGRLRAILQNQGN
A number is an active result.

How did CC1(C)CC(=O)C(N=Nc2ccc(-c3ccccc3)cc2)=C(O)C1 do in these assays?
Wnt bcat act: inactive; MITF act: 96.0; PHOSPHO1 inh: inactive; A3G deaminase: inactive; A3A deaminase: inactive

How did COC(=O)C[C@@H]1CC[C@@H]2[C@@H](COc3ccc(NC(=O)Nc4ccc(C)cc4)cc3C(=O)N2C)O1 do in these assays?
esBAF inh: inactive

Results for Cc1nc(C)c(-c2ccc(SCc3ccccc3C)nn2)s1 ?
Wnt bcat act: inactive; esBAF inh: 52; MITF act: inactive; PHOSPHO1 inh: inactive; A3G deaminase: inactive; A3A deaminase: inactive

What do the screens show for `COC(=O)c1cc(-c2ccc3c(c2)OCO3)nc2ccccc12`?
esBAF inh: inactive; MITF act: inactive; PHOSPHO1 inh: inactive; A3G deaminase: inactive; A3A deaminase: inactive

How did CCC(C)Sc1nnc(NC(=O)c2ccco2)s1 (stereo unspecified) do in these assays?
Wnt bcat act: inactive; esBAF inh: 50.4

How did CN1c2ccccc2C(=O)/C(=C\Nc2ncccn2)S1(=O)=O do in these assays?
Wnt bcat act: inactive; PHOSPHO1 inh: inactive; A3G deaminase: inactive; A3A deaminase: inactive

Results for COCC(=O)Nc1ccc2c(c1)C(=O)N(C)C[C@@H](OC)[C@H](C)CN(CCC(F)(F)F)[C@H](C)CO2 ?
esBAF inh: inactive

How did O=C(NCCNS(=O)(=O)c1ccccc1)c1cc(OCC(F)(F)F)ccc1OCC(F)(F)F do in these assays?
Wnt bcat act: inactive; esBAF inh: inactive; MITF act: inactive; PHOSPHO1 inh: 62.3; A3G deaminase: inactive; A3A deaminase: inactive

Results for COc1ccc(-c2noc(-c3ccco3)n2)cc1OC ?
Wnt bcat act: 49.7; MITF act: inconclusive; PHOSPHO1 inh: inactive; A3G deaminase: inactive; A3A deaminase: inactive

What do the screens show for `COC(=O)c1ccc(CSc2nnc(Nc3ccc(OC)cc3)s2)o1`?
esBAF inh: inactive; MITF act: inactive; PHOSPHO1 inh: 71; A3G deaminase: inactive; A3A deaminase: inactive

How did CCCC#Cc1cnc2c(c1)C(=O)N([C@H](C)CO)C[C@@H](C)[C@@H](CN(C)C(=O)c1ccc(F)cc1)O2 do in these assays?
esBAF inh: inactive

How did Cc1ccn2c(=O)nc(SCC(=O)N3CCC(Cc4ccccc4)CC3)nc2c1 do in these assays?
Wnt bcat act: inactive; esBAF inh: inactive; MITF act: inactive; A3G deaminase: inactive; A3A deaminase: inactive

Results for O=C(Nc1ncccc1O)c1ccc2c(c1)OCO2 ?
Wnt bcat act: 53.9; esBAF inh: inactive; MITF act: inactive; A3G deaminase: inactive; A3A deaminase: inactive

Results for CC(=O)N(C)C[C@@H]1Oc2ncc(C#Cc3ccccn3)cc2C(=O)N([C@H](C)CO)C[C@H]1C ?
esBAF inh: inactive

Results for COc1ccc(NC(=O)N(C)C[C@@H]2Oc3ccc(NS(=O)(=O)c4ccc(F)cc4)cc3CC(=O)N([C@@H](C)CO)C[C@@H]2C)cc1 ?
esBAF inh: inactive

Results for CCC(=O)Nc1ccc2c(c1)C(=O)N(C)[C@H]1CC[C@@H](CC(=O)N3CCc4ccccc4C3)O[C@@H]1CO2 ?
esBAF inh: inactive

Results for COc1cc2cnc(C3=CCCCC3)cc2cc1OC ?
Wnt bcat act: inactive; esBAF inh: inactive; MITF act: inactive; A3G deaminase: inactive; A3A deaminase: inactive

What do the screens show for `CC(=O)c1cccc(OCc2cc(C(=O)N(C)Cc3ccc(C)o3)no2)c1`?
Wnt bcat act: inactive; esBAF inh: inactive; MITF act: inactive; PHOSPHO1 inh: inactive; A3G deaminase: inactive; A3A deaminase: inactive

What do the screens show for `O=C(N[C@@H]1CC[C@@H](CCn2cc(-c3ccccn3)nn2)O[C@H]1CO)c1ccccc1`?
esBAF inh: inactive

How did COc1ccc(N=Cc2c(OC)ccc3ccccc23)cc1 do in these assays?
Wnt bcat act: inactive; A3G deaminase: inactive; A3A deaminase: inactive

Results for Cc1cc(NC(=O)CC2CCCC2)ccc1Br ?
Wnt bcat act: inactive; esBAF inh: 65.3; MITF act: inactive; PHOSPHO1 inh: inactive; A3G deaminase: inactive; A3A deaminase: inactive

Results for Cc1cc(C)c2c(N)c(C(=O)Nc3ccccc3F)sc2n1 ?
Wnt bcat act: inactive; esBAF inh: 50; MITF act: inactive; A3G deaminase: inactive; A3A deaminase: inactive

What do the screens show for `C[C@@H]1CN([C@H](C)CO)C(=O)c2cc(NC(=O)CCC(F)(F)F)ccc2O[C@@H](C)CCCCO[C@H]1CN(C)C(=O)c1ccncc1`?
esBAF inh: inactive

What do the screens show for `NC(=O)c1ccccc1N/C=C/C(=O)c1ccc(F)cc1`?
Wnt bcat act: 54; esBAF inh: inactive; MITF act: inactive; PHOSPHO1 inh: inactive; A3G deaminase: inactive; A3A deaminase: inactive

What do the screens show for `O=c1oc2ccccc2nc1/C=C(\O)c1ccccc1`?
Wnt bcat act: 39.9; PHOSPHO1 inh: inactive; A3G deaminase: inactive; A3A deaminase: inactive

Results for Cc1ccc(/C=C/C(=O)c2ccc(O)cc2)cc1 ?
Wnt bcat act: inactive; MITF act: inactive; PHOSPHO1 inh: inactive; A3G deaminase: inactive; A3A deaminase: inactive

Results for O=C(C[C@H]1C[C@@H]2c3cc(NS(=O)(=O)c4ccccc4)ccc3O[C@@H]2[C@H](CO)O1)NCC1CC1 ?
esBAF inh: inactive

How did COc1ccc2c(C)c(CC(=O)N3CCN(C(=O)C4COc5ccccc5O4)CC3)c(=O)oc2c1 (stereo unspecified) do in these assays?
Wnt bcat act: inactive; esBAF inh: inactive; MITF act: inactive; PHOSPHO1 inh: 63.6; A3G deaminase: inactive; A3A deaminase: inactive

Results for C[C@H](CO)N1C[C@H](C)[C@@H](CN(C)S(=O)(=O)c2cn(C)cn2)Oc2ccc(NC(=O)CCCCCC(=O)Nc3ccccc3N)cc2CC1=O ?
esBAF inh: inactive

What do the screens show for `C/C(=N\NC(=O)CO/N=C(\C)c1cccs1)c1ccc(N)cc1`?
Wnt bcat act: inactive; MITF act: inactive; PHOSPHO1 inh: inactive; A3G deaminase: inactive; A3A deaminase: inactive

How did O=C(NCCc1ccc(O)cc1)c1ccc(Cl)cc1 do in these assays?
esBAF inh: inconclusive; MITF act: 98.4; PHOSPHO1 inh: inactive; A3G deaminase: inactive; A3A deaminase: inactive

How did CC(C)(C)C1CCC(=O)N(CCSc2ccccc2)CC1 (stereo unspecified) do in these assays?
Wnt bcat act: 47; esBAF inh: 62; MITF act: 96; PHOSPHO1 inh: inactive; A3G deaminase: inactive; A3A deaminase: inactive

How did C[C@@H]1CN([C@@H](C)CO)C(=O)c2cc(C#C[C@@H](C)O)cnc2O[C@H]1CN(C)Cc1ccc(-c2ccccc2)cc1 do in these assays?
esBAF inh: inactive
